Results on 40 compounds are retold here after PubChem BioAssay (Tox21).

Molecules are shown by their SMILES. Records with an inconclusive call do not appear. A number with no mark means an inactive call. Active and inactive are the calls of the source. Calls follow the shape of the dose curve; as a rule, active = well fitted cell-killing curve with a large enough effect in the repeat runs; inconclusive = weak or mixed curves, or effect the other way; inactive = flat fitted curve, though single readings scatter.
% is scaled to controls: 0 for no effect and ±100 for the full control effect.

The nature of the experiment: cAMP Responsive Elements (CRE) small molecule antagonists, cell-based qHTS assay: qHTS cell viability counter screen (AID 2060913). Also: nearly all actives have a fitted effect of over 40% in size. The following applies: CRE-bla HEK293T viability, CellTiter-Glo luminescence, 5 h; series mostly up to 92.4 µM; viability change, negative = cytotoxic: at the top concentration. From the text: U.S. Tox21 Program National Center for Advancing Translational Sciences [NCATS] Division of Preclinical Innovation [DPI] U.S. Environmental Protection Agency [EPA] National Institutes of Environmental Health Sciences [NIEHS] National Toxicology Program [NTP] U.S. Food and Drug Administration [FDA] Tox21 Assay Overview: CREB (cyclic-AMP Responsive Element Binding Protein) is a cellular transcription factor. It binds to certain DNA sequences called cAMP Responsive Elements (CRE) and regulates the transcription of the genes. […] This cell line can be used to find agonists/antagonists of the cyclic AMP signaling pathway. The activation of the report gene under culture conditions can be detected by fluorescence intensity. This cell line has been used to screen the Tox21 10K compound library to identify agonists that induce oxidative stress. The cytotoxicity of the Tox21 compound library against the CRE-bla cell line was tested in parallel by measuring the cell viability using CellTiter-Glo assay (Promega, Madison, WI) in the same wells.
Tox21 Assay Protocol Summary: CRE-bla Hek 293T cells were suspended in assay medium (DMEM containing 10% dialyzed FBS, 0.1 mM NEAA, 1 mM sodium pyruvate and 25 mM HEPES) and dispensed at 2,000 cells/4 uL /well into 1536-well black wall/clear bottom plates using a Multidrop Combi (ThermoFisher Scientific, Waltham, MA) dispenser. After the assay plates were incubated at 37 C/5% CO2 for 18 hrs, 23 nL of compounds dissolved in DMSO, positive controls or DMSO only was transferred to the assay plate by a pintool workstation (Kalypsys, San Diego, CA), followed by addition of 1 uL of 1.25uM NKH477 (0.25 uM as final concentration) in assay medium using a Flying Reagent Dispenser (Aurora Discovery, San Diego, CA). The plates were incubated at 37 C and 5% CO2 for 3 hrs. Then 1 uL of LiveBLAzer B/G FRET substrate (Invitrogen, Carlsbad, CA) was added to each well using Bioraptr Flying Reagent Dispenser (FRD, Aurora Discovery, San Diego, CA). The plates were incubated at room temperature for 2 h, then fluorescence intensities were measured using an Envision plate reader (PerkinElmer, Shelton, CT) at Excitation 405nm, Emission 460nm and 530nm. The % activity was determined from the ratio of 460nm/530nm. For cell viability readout that measures cytotoxicity, 4 uL /well of CellTiter-Glo reagent was added into the assay plates using Bioraptr FRD. After 30 min incubation at room temperature, the luminescence intensity in the assay plates was measured using a ViewLux (PerkinElmer, Shelton, CT) plate reader.
With `CCCCCCCCCCl`, the “viability change, negative = cytotoxic” value is 6.53%.
On the same count and under the same terms, next, `CCNc1nc(NC(C)CC)nc(OC)n1` (stereo not given): 5.29%; `COc1cc(C(=O)NS(=O)(=O)c2ccccc2C)ccc1Cc1cn(C)c2ccc(NC(=O)OC3CCCC3)cc12`: -7.14% [at 42.5 µM].
Same read-out and setting: next, `C[C@]12CCC(=O)C=C1CC[C@@H]1[C@@H]2CC[C@@]2(C)[C@H]1CC[C@]2(O)C(=O)CO`: -1.54% [at 42.5 µM].
On to `CC(=O)/C=C/C=C1/C2CCC(C2)C1(C)C` (stereo not given), for which the “viability change, negative = cytotoxic” value was -1.71% [at 42.5 µM].
On the same count and under the same terms, next, `CC(=O)C1C(=O)C=C(C)OC1=O` (stereo not given): 1.58%; `CCCC/C=C\CCCCCCCCCC=O`: 3.62%.
For `C=CC(C)(C)C`, the Potency result was “inactive”.
Take `COC1CCC=CO1` (stereo not given): the “viability change, negative = cytotoxic” value was 9.39%.
Still for that read-out and setting: next, `N#[N+]c1ccc2c(S(=O)(=O)[O-])cccc2c1O`: -2.89%.
Same read-out and setting: next, `CC(C)C1CCC(C(=O)N[C@H](Cc2ccccc2)C(=O)O)CC1` (stereo not given in full): -3.76% [at 42.5 µM]; `CCc1ccc(O)c(OC)c1`: -14.7%.
Consider `O=Cc1ccccc1C=O`, for which the Potency entry was “inactive”.
In the case of `COc1cc(C(=S)N2CCOCC2)ccc1O`, the “viability change, negative = cytotoxic” value was 6.32% [at 42.5 µM].
Take `C[C@]12C[C@H](O)[C@H]3[C@@H](CCC4=CC(=O)CC[C@@]43C)[C@@H]1CC[C@@H]2C(=O)CO`: the Potency result is “inactive”.
On the same count and under the same terms, as for `Cc1ccncc1`, the entry is “inactive”.
With `CC(C)Cc1nccs1`, the “viability change, negative = cytotoxic” value is -9.74%.
Regarding `CCc1c(C(=O)O)c(=O)cnn1-c1ccc(Cl)cc1`, the “viability change, negative = cytotoxic” value is -4.24%.
Consider `Cc1c(C(C)C)c(=O)n(-c2ccccc2)n1C`, for which the “viability change, negative = cytotoxic” value is 5.69% [at 42.5 µM].
Take `C1OCOCO1`: the “viability change, negative = cytotoxic” value is 16.2%.
Still for that read-out and setting: next, `OCC(O)[C@@H](O)[C@H](O)[C@H](O)CO[C@H]1O[C@H](CO)[C@@H](O)[C@H](O)[C@H]1O` (stereo not given in full): 7.76%; `O=C(OCC(COC(=O)c1cccnc1)(COC(=O)c1cccnc1)COC(=O)c1cccnc1)c1cccnc1`: 7.93% [at 42.5 µM]; `COCCOC(=O)CC#N`: -0.938%.
As to `C[N+](C)(C)CCCCCCCCCC[N+](C)(C)C`, the “viability change, negative = cytotoxic” value was 3.02% [at 42.5 µM].
Same read-out and setting: next, `N#CCCCC(C#N)CCC#N` (stereo not given): -0.612%; `Cc1ccc(C(C)c2ccc(C)c(C)c2)cc1C`: -10.2%; `NC1(c2ccc(-c3nc4ccn5c(=O)[nH]nc5c4cc3-c3ccccc3)cc2)CCC1`: -11.2% [at 42.5 µM].
Still for that read-out and setting: as for `COc1cc(OC)nc(O[C@H](C(=O)O)C(OC)(c2ccccc2)c2ccccc2)n1`, the figure is 2.37% [at 42.5 µM].
Regarding `COCC(C)N` (stereo not given), the Potency result was “inactive”.
With `CCOC(=O)OCC`, the “viability change, negative = cytotoxic” value is 4.53%.
Regarding `COC(=O)CCC(=O)OC`, the Potency entry is “inactive”.
Regarding `Oc1cc(O)c2c(c1)O[C@H](c1ccc(O)c(O)c1)[C@H](O)C2`, the “viability change, negative = cytotoxic” value is -1% [at 42.5 µM].
`CC(=O)OC/C=C/c1ccccc1`: the “viability change, negative = cytotoxic” value was 1.45%.
The same measure, in the same setting: as for `Oc1cccc2[nH]ccc12`, the figure is 13.4% [at 42.5 µM]; as for `CN(C)CCOC(c1ccccc1)c1ccccc1` (tested in a mixture with another compound), -0.865%; as for `CCN(CC)CC(=O)OCC(=O)[C@@]1(O)CC[C@H]2[C@@H]3CCC4=CC(=O)CC[C@]4(C)[C@H]3[C@@H](O)C[C@@]21C`, -2.19% [at 42.5 µM].
The same measure, in the same setting: as for `O=C(O)c1cccc(C(=O)O)c1`, the figure is -1.26%.
With `CCc1cc(C(C)(C)C)c(O)c(C(C)(C)C)c1`, the Potency result was “inactive”.
As for `O=C(O)c1ccc(O)c(O)c1`, the “viability change, negative = cytotoxic” value is -0.76%.
`Clc1ccc2nsnc2c1NC1=NCCN1`: the “viability change, negative = cytotoxic” value is -0.617% [at 42.5 µM].
